# Measured values reported in PubChem BioAssay.
# Where “and” joins values, the source holds several entries; their conditions need not be identical. Equal entries are not always repeated. Results filed as inconclusive are left out. For part of these data: Potency and affinity values are given separately. Some structures have more than one record in an assay (separate samples or runs), and their calls can disagree. Calls of active or inactive are those of the source.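 Rule for the calls, unless noted: active = thallium flux through the channel raised or lowered by more than 3 SD from vehicle-only wells, actives on both sides; inactive = the rest.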
# How the values were obtained:
# [1] = modulation of C. elegans fzo-1 (AID 1259413; call rule not given here;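 note: fzo-1 mutant C. elegans worms in liquid wells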); details: C. elegans fzo-1 modulator screen, mean read-out; stronger effect = higher value
# [2] = viability loss in pontine glioma line – cell-based, JHH-DIPG-1, MIPE4.0, CellTiter-Glo, qHTS, dose response (AID 1347062; cut-off not given, nearly all actives have AC50 up to about 27 µM); details: JHH-DIPG-1 viability, CellTiter-Glo ATP luminescence
# [3] = growth inhibition of DIPG cells – cell-based, MIPE4.0 library, CellTiter-Glo luminescence, qHTS (AID 1347066; cut-off not given, nearly all actives have AC50 up to about 30 µM;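 note: cells exposed to compound for 48 hours before readout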); details: SU-DIPG-VI viability, CellTiter-Glo ATP luminescence
# F380Y/beta1 = experiment: BK channel mutant inhibitors and activators – cell-based, U2OS BacMam, thallium flux, beta subunits, selectivity assay, profiling panel (AID 1259406); details: U2OS BacMam BK variants, at 30 µM;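 note: initial slope of Thallos dye fluorescence rise after thallium is added; log ratio against the mean of 0.3% DMSO vehicle wells on the same plate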
# F380Y/beta4 = experiment: as above; details: U2OS BacMam BK variants, at 30 µM
# R275C/beta4 = experiment: as above; details: U2OS BacMam BK variants, at 30 µM
# R275C/Slo1WT/beta2 = experiment: as above; details: U2OS BacMam BK variants, at 30 µM
# [4] = blockers of polyQ-driven CASP3 activation – cell-based (AID 1583); details: polyglutamine-induced caspase-3 activation, cell assay; stronger effect = higher value;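 tested at 10 µM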
# [5] = yeast 75Q aggregation reduction – 75Q-TubU reporter (AID 1593); details: Yeast 75Q polyglutamine aggregation reporter
# [6] = restoration of touch response, mutant HTT neurons – whole organism, C. elegans mechanosensory neurons, N-terminal huntingtin (AID 1599); details: C. elegans polyQ-huntingtin mechanosensory neurons, stronger effect = higher value
# [7] = blockers of cytochrome c efflux from mitochondria – biochemical, purified mitochondria (AID 1603); details: stronger effect = lower value;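 note: mouse liver mitochondria challenged with calcium chloride; signal normalized to the plate average as 100%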
# [8] = polyglutamine aggregate formation blockers (AID 1604); details: polyglutamine-induced protein aggregation inhibition assay; stronger effect = higher value; tested at 2.5 µM
# [9] = glutamate transport activators, MN-1 cells, MN-1 cell line (AID 1612); details: MN-1 motor neuron cells, stronger effect = higher value;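 note: tested at 1 µM final; 0% = mean of DMSO vehicle wells on each plate; positive means more glutamate uptake than control and negative means less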
# [10] = 75Q-TubH aggregate inhibition, S. cerevisiae, yeast (AID 1616); details: S. cerevisiae 75Q-TubH polyglutamine aggregation suppression; stronger effect = higher value
# [11] = compounds altering circadian rhythm period length – cell-based, LOPAC library, luminescence reporter (AID 2774; call rule not given here;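 note: values are relative to mean of DMSO wells on each plate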); details: circadian reporter cells, at 7 µM, actives lie on both sides
# [12] = system: Hepatitis C virus NS3 helicase; experiment: blockers of NS3h binding to ssDNA – biochemical, fluorescence polarization, LOPAC1280 library, primary screen (AID 687035; in the data active = inhibition above about 37%); details: Purified HCV NS3 helicase, Cy5-dT15 ssDNA binding fluorescence polarization; stronger effect = higher value; concentration not given here
# [13] = compounds altering Cy5-DNA-NS3h complex signal – biochemical, LOPAC1280, artefact control for HCV NS3 helicase inhibitor project (AID 687037; call rule not given here); details: Cy5-DNA-NS3h complex fluorescence interference counterscreen
# [14] = system: Aerobactin synthetase IucA (Klebsiella pneumoniae); experiment: inhibition of K. pneumoniae IucA enzyme – biochemical, Tocris library, absorbance (AID 1345561; call rule not given here;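 note: 100% = enzyme without compound and 0% = no enzyme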); details: purified IucA enzyme assay, absorbance (OD) read-out; stronger effect = lower value;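 tested at 8 µM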
# [15] = blockers of cellular phospholipid synthesis – cell-based, LOPAC library, screen 4, primary screen (AID 1347384; call rule not given here); details: animal cells, phospholipid biosynthesis inhibition screen; at 10 µM
# [16] = compounds altering HSF1 focus formation in cells – imaging, Selleck Cancer Library (AID 1347162; in the data active = plate-normalised HSF1 focus index below about 0.46); details: human cells, HSF1 nuclear foci imaging, at 10 µM; SSMD: measured here: HSF1 foci SSMD mean; cell count: measured here: cell number; plate-normalised HSF1 focus index: stronger effect = lower value
structure (smiles),measurement,setting,value
Clc1ccccc1CN1CCc2sccc2C1,mean signal,[1],271 (inactive)
same,outcome,[2],inactive
same,outcome,[3],inactive
same,log fold change Tl+ flux,F380Y/beta1,-0.0989 (active)
same,log fold change Tl+ flux,F380Y/beta4,-0.152 (active)
same,log fold change Tl+ flux,R275C/beta4,-0.0465 (inactive)
same,log fold change Tl+ flux,R275C/Slo1WT/beta2,0.00594 (inactive)
Cc1ccc(/C(=C\CN2CCCC2)c2ccccn2)cc1,inhibition,[4],21.1%
same,score,[5],1.45
same,rescue above control,[6],-10.7
same,cytochrome c release ratio,[7],1.11
same,inhibition of aggregation,[8],23.8%
same,glutamate uptake change,[9],-7.2%
same,aggregation suppression score,[10],0.939
same,period change,[11],0.045 h (inactive)
same,inhibition,[12],1% (inactive)
same,fluorescence ratio (interference),[13],1 (inactive)
same,remaining activity,[14],77.2% (inactive)
same,outcome,[15],inactive
O=C(O)COCCN1CCN(C(c2ccccc2)c2ccc(Cl)cc2)CC1 (stereo not drawn),inhibition,[12],-1% (inactive)
same,fluorescence ratio (interference),[13],1 (inactive)
same,mean signal,[1],254 (inactive)
same,remaining activity,[14],109% (inactive)
same,outcome,[2],inactive
same,outcome,[3],inactive
same,outcome,[15],inactive
same,log fold change Tl+ flux,F380Y/beta1,0.0627 (inactive)
same,log fold change Tl+ flux,F380Y/beta4,0.0511 (inactive)
same,log fold change Tl+ flux,R275C/beta4,0.0338 (inactive)
same,log fold change Tl+ flux,R275C/Slo1WT/beta2,-0.0639 (inactive)
O=C(O)c1cn(C2CC2)c2cc(N3CCNCC3)c(F)cc2c1=O,inhibition,[4],8.05%
same,score,[5],1.22
same,rescue above control,[6],13.4
same,cytochrome c release ratio,[7],1.03
same,inhibition of aggregation,[8],20.6%
same,glutamate uptake change,[9],-1.59%
same,aggregation suppression score,[10],1.3
same,outcome,[2],inactive
same,outcome,[3],inactive
CC(C)(C(=O)O)c1ccc(C(O)CCCN2CCC(C(O)(c3ccccc3)c3ccccc3)CC2)cc1 (stereo not drawn),period change,[11],0.08 h (inactive)
same,inhibition,[12],-1% (inactive)
same,fluorescence ratio (interference),[13],1.1 (inactive)
same,mean signal,[1],241 (inactive)
same,remaining activity,[14],89.1% (inactive)
same,outcome,[15],inactive
same,log fold change Tl+ flux,F380Y/beta1,-0.0158 (inactive)
same,log fold change Tl+ flux,F380Y/beta4,-0.0315 (inactive)
same,log fold change Tl+ flux,R275C/beta4,0.0234 (inactive)
same,log fold change Tl+ flux,R275C/Slo1WT/beta2,0.0197 (inactive)
CC(C)c1c(C(=O)Nc2ccccc2)c(-c2ccccc2)c(-c2ccc(F)cc2)n1CC[C@@H](O)C[C@@H](O)CC(=O)O,outcome,[15],inactive
CC(C)(C)CC(C)(C)c1ccc(OCCOCC[N+](C)(C)Cc2ccccc2)cc1,inhibition,[4],70.8%
same,score,[5],-0.06
same,rescue above control,[6],0
same,cytochrome c release ratio,[7],15.9
same,inhibition of aggregation,[8],58.6%
same,glutamate uptake change,[9],-11.3%
same,aggregation suppression score,[10],-0.0343
O=S(=O)(c1cccc2cnccc12)N1CCCNCC1,remaining activity,[14],109% (inactive)
same,outcome,[2],inactive
same,outcome,[3],inactive
CC(C)(C)c1ccc(C(O)CCCN2CCC(C(O)(c3ccccc3)c3ccccc3)CC2)cc1 (stereo not drawn),inhibition,[4],70.6%
same,score,[5],0.48
same,cytochrome c release ratio,[7],4.87
same,inhibition of aggregation,[8],4.76%
same,glutamate uptake change,[9],-7.35%
same,aggregation suppression score,[10],0.868
same,period change,[11],0.22 h (inactive)
same,inhibition,[12],-3% (inactive)
same,fluorescence ratio (interference),[13],0.9 (inactive)
same,outcome,[15],inactive
C[N+]1(C)CCC(OC(=O)C(O)(c2ccccc2)C2CCCC2)C1 (stereo not drawn),mean signal,[1],254 (inactive)
same,log fold change Tl+ flux,F380Y/beta1,0.0124 (inactive) and -0.000209 (inactive)
same,log fold change Tl+ flux,F380Y/beta4,-0.00589 (inactive) and 0.00112 (inactive)
same,log fold change Tl+ flux,R275C/beta4,0.0451 (inactive) and -0.0272 (inactive)
same,log fold change Tl+ flux,R275C/Slo1WT/beta2,0.0815 (active) and 0.0504 (inactive)
CC(C)n1c(/C=C/[C@@H](O)C[C@@H](O)CC(=O)O)c(-c2ccc(F)cc2)c2ccccc21,mean signal,[1],243 (inactive)
same,SSMD,[16],2.42
same,cell count,[16],6600
same,plate-normalised HSF1 focus index,[16],1.13 (inactive)
same,log fold change Tl+ flux,F380Y/beta1,0.0905 (inactive)
same,log fold change Tl+ flux,F380Y/beta4,8.3e-05 (inactive)
same,log fold change Tl+ flux,R275C/beta4,0.103 (inactive)
same,log fold change Tl+ flux,R275C/Slo1WT/beta2,0.0615 (inactive)
NCCCC(O)(P(=O)(O)O)P(=O)(O)O,outcome,[2],inactive
O=C(O)CCn1c2c(c3ccccc31)C[C@H](NS(=O)(=O)c1ccc(F)cc1)CC2,outcome,[2],inactive
same,outcome,[3],inactive
CN(C)c1nc(N(C)C)nc(N(C)C)n1,SSMD,[16],0.836
same,cell count,[16],7300
same,plate-normalised HSF1 focus index,[16],1.03 (inactive)
CCc1ccc(CCOc2ccc(CC3SC(=O)NC3=O)cc2)nc1 (stereo not drawn),SSMD,[16],-1.24
same,cell count,[16],7530
same,plate-normalised HSF1 focus index,[16],0.926 (inactive)
CN(C)CCC(c1ccc(Cl)cc1)c1ccccn1 (stereo not drawn),inhibition,[4],-45.4%
same,score,[5],1.36
same,rescue above control,[6],7.64
same,cytochrome c release ratio,[7],0.61
same,inhibition of aggregation,[8],-12.5%
same,glutamate uptake change,[9],-7.91%
same,aggregation suppression score,[10],1.27
same,period change,[11],-0.5 h (inactive)
same,inhibition,[12],-6% (inactive)
same,fluorescence ratio (interference),[13],0.9 (inactive)
same,mean signal,[1],225 (inactive)
same,outcome,[15],inactive
same,log fold change Tl+ flux,F380Y/beta1,-0.0189 (inactive)
same,log fold change Tl+ flux,F380Y/beta4,0.0511 (inactive)
same,log fold change Tl+ flux,R275C/beta4,0.0326 (inactive)
same,log fold change Tl+ flux,R275C/Slo1WT/beta2,0.0403 (inactive)
